For some assays here: Results with a measured potency or affinity are listed apart. Active and inactive are the calls of the source.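 How the source made its calls, unless noted: active means primary screen inhibitor hit that blocks the TRPC4 channel at some tested dose, yielding a dose curve; inactive means the rest.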
Columns and labels:
[1] = test system: TRPC4 beta (transient receptor potential cation channel C4), mouse; test: TRPC4 cation channel opening, retest – cell-based, Fluo4 calcium, HEK293 TRPC4beta/mu-opioid, duplicates, 10 µM, confirmation (AID 2426;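 active means fluorescence ratio normalized to control raised more than 50% in primary screen plus both repeat runs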); settings: Fluo4 calcium fluorescence, at 10 µM; stronger effect = higher value
[2] = test system: transient receptor potential cation channel C4 beta (TRPC4), mouse; test: TRPC4 cation channel opening, second retest – cell-based, second round, Fluo4, HEK293 TRPC4beta/mu-opioid, 1 µM, confirmation (AID 2461;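 active means primary screen active and over 50% activation in each of two duplicate runs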); settings: Fluo4 calcium fluorescence, at 1 µM; stronger effect = higher value
[3] = test system: TRPC4 (transient receptor potential cation channel C4 beta), mouse; test: potentiation of DAMGO EC20 TRPC4 response – cell-based, second round, Fluo-4, HEK293 TRPC4beta/mu-opioid, 1 µM, confirmation (AID 2554;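 active means primary screen hit whose fluorescence ratio, in both repeats, exceeds the weak agonist control mean by 3 SD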); settings: DAMGO EC20, Fluo-4 calcium flux, at 1 µM; stronger effect = higher value
[4] = test system: TRPC4 beta (transient receptor potential cation channel C4), mouse; test: potentiation of DAMGO EC20 TRPC4 response – cell-based, Fluo-4, HEK293 TRPC4beta/mu-opioid, confirmation (AID 2555;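 active means primary screen hit whose calcium fluorescence ratio, in both repeats, exceeds the weak agonist control mean by 3 SD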); settings: DAMGO EC20, Fluo-4 calcium flux, at 10 µM; stronger effect = higher value
[5] = target: Short transient receptor potential channel 4 (Mus musculus) (UniProt Q9QUQ5); test: blockers of DAMGO-evoked TRPC4 calcium flux – cell-based, Fluo4, HEK293 TRPC4beta/mu-opioid, confirmation (AID 2636;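 active means calcium signal cut by more than 3 SD below the full-agonist control yet still positive, in both repeats and the earlier primary screen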); settings: at 10 µM; stronger effect = higher value
[6] = target: Short transient receptor potential channel 4 (Mus musculus) (UniProt Q9QUQ5); test: blockers of DAMGO-evoked TRPC4 calcium flux – cell-based, second round, Fluo4, HEK293 TRPC4beta/mu-opioid, 1 µM, confirmation (AID 2637;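 active means calcium signal ratio cut to more than 3 SD under the fully stimulated control mean yet still positive, in both repeats and the primary screen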); settings: at 1 µM; stronger effect = higher value
[7] = target: Short transient receptor potential channel 4 (Mus musculus) (UniProt Q9QUQ5); test: calcium entry via TRPC4 opening agents – cell-based, HEK293 TRPC4/mu-opioid, Fluo-4 calcium, dose response (AID 434937;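 active means primary screen activator hit with a dose response curve and TRPC4 channel activation at any tested dose; inactive means no activation, no dose response, or not a primary hit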)
[8] = target: Short transient receptor potential channel 4 (Mus musculus) (UniProt Q9QUQ5); test: potentiation of DAMGO-evoked TRPC4 calcium signal – cell-based, HEK293 TRPC4/mu-opioid, Fluo-4 calcium, EC20 DAMGO, dose response (AID 434941;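 active means earlier screen potentiator hit that boosts the TRPC4 ion channel at some dose, with a dose response; inactive means no potentiation, no dose response, or not a prior hit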;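 further: calcium entry triggered by an EC20 dose of DAMGO at the co-expressed mu-opioid receptor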)
[9] = target: Short transient receptor potential channel 4 (Mus musculus) (UniProt Q9QUQ5); test: block of DAMGO-driven TRPC4 calcium entry – cell-based, HEK293 TRPC4/mu-opioid, Fluo-4 calcium, dose response (AID 434942)
[10] = target: Short transient receptor potential channel 6 (Mus musculus) (UniProt Q61143); test: TRPC6 blockade by TRPC4 inhibitor hits – cell-based, HEK293, membrane potential dye, duplicate, selectivity assay for TRPC4 inhibitor project, confirmation (AID 434948;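 active means active in primary screen and both duplicates, each dropping signal beyond three positive-control SD with fluorescence still positive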); settings: HEK293 TRPC6, membrane potential dye fluorescence, at 10 µM, stimulated with maximal-effect acetylcholine; stronger effect = higher value
[11] = target: Short transient receptor potential channel 6 (Mus musculus) (UniProt Q61143); test: TRPC6 opening by TRPC4 activator hits – cell-based, HEK293, membrane potential dye, duplicate, selectivity assay for TRPC4 activator project, confirmation (AID 434950;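 active means membrane potential signal rise above negative control mean plus 3 SD in both duplicates, also active in the earlier TRPC4 screen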); settings: HEK293 TRPC6, membrane potential fluorescence, at 10 µM; activation: stronger effect = higher value; outcome: activation
[12] = target: Short transient receptor potential channel 6 (Mus musculus) (UniProt Q61143); test: positive modulators of mouse TRPC6 channel – HEK293 cells, membrane potential dye, duplicate, selectivity assay for TRPC4 potentiator project, confirmation (AID 434952;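 active means compound raising the membrane signal above positive-control mean plus 3 SD in both repeats, and a primary screen hit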); settings: HEK293 TRPC6, membrane potential dye fluorescence, at 10 µM, maximal acetylcholine added after compound; stronger effect = higher value
[13] = target: Short transient receptor potential channel 4 (Mus musculus) (UniProt Q9QUQ5); test: calcium flux activators in TRPC4/5HT1a cells, counter-screen for TRPC4 activator project, cell-based, second counter screen, HEK293 TRPC4/5HT1a, Fluo-4 (AID 434977;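 active means calcium signal rise above buffer-control mean plus 5 SD in both duplicates, and also a hit in the primary screen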); settings: Fluo-4 calcium flux, at 10 µM; stronger effect = higher value
[14] = serotonin-gated TRPC4 signal block – cell-based, second counter screen, HEK293 TRPC4/5HT1a, Fluo-4, counter-screen for TRPC4 inhibitor project, confirmation (AID 434978;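 active means primary screen active whose calcium signal fell more than 3 SD beyond the full-serotonin control mean in both duplicate plates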;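 further: serotonin given first at submaximal then at maximal dose after compound preincubation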); settings: Fluo-4 calcium flux, at 10 µM, serotonin added to trigger calcium flux; stronger effect = higher value
[15] = test system: TRPC4 (mouse), co-expressed with 5HT1a in HEK293; test: enhancement of serotonin-evoked TRPC4 response – cell-based, second counter screen, HEK293 TRPC4/5HT1a, Fluo-4, counter-screen for TRPC4 potentiator project, confirmation (AID 434979;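 active means signal rise over 3 SD above mean of control wells given weak agonist, in both repeats and first screen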); settings: Fluo-4 calcium flux, at 10 µM, serotonin added at its EC20 dose; stronger effect = higher value
[16] = nonspecific calcium rise without TRPC4 – cell-based, HEK293 mu-opioid receptor line, counter-screen for TRPC4 activator project, confirmation (AID 449723;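 active means hit in primary screen, with calcium signal over 5 SD above buffer well mean in both duplicates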;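 further: counter screen cells carry the mu-opioid receptor alone and lack TRPC4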); settings: HEK293 mu-opioid cells, Fluo-4 calcium fluorescence, at 10 µM; stronger effect = higher value
[17] = nonspecific potentiation of DAMGO calcium response – cell-based, HEK293 mu-opioid receptor line, counter-screen for TRPC4 allosteric potentiator project, confirmation (AID 449724;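 active means calcium signal rise more than 3 SD above the low-dose agonist control mean, in both duplicate plates and the primary screen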); settings: HEK293 mu-opioid receptor cells, Fluo-4 calcium flux, at 10 µM, compound added before EC20 DAMGO stimulus; stronger effect = higher value

Short transient receptor potential channel 4 (Mus musculus), sequence (Q9QUQ5 whole entry, looked up): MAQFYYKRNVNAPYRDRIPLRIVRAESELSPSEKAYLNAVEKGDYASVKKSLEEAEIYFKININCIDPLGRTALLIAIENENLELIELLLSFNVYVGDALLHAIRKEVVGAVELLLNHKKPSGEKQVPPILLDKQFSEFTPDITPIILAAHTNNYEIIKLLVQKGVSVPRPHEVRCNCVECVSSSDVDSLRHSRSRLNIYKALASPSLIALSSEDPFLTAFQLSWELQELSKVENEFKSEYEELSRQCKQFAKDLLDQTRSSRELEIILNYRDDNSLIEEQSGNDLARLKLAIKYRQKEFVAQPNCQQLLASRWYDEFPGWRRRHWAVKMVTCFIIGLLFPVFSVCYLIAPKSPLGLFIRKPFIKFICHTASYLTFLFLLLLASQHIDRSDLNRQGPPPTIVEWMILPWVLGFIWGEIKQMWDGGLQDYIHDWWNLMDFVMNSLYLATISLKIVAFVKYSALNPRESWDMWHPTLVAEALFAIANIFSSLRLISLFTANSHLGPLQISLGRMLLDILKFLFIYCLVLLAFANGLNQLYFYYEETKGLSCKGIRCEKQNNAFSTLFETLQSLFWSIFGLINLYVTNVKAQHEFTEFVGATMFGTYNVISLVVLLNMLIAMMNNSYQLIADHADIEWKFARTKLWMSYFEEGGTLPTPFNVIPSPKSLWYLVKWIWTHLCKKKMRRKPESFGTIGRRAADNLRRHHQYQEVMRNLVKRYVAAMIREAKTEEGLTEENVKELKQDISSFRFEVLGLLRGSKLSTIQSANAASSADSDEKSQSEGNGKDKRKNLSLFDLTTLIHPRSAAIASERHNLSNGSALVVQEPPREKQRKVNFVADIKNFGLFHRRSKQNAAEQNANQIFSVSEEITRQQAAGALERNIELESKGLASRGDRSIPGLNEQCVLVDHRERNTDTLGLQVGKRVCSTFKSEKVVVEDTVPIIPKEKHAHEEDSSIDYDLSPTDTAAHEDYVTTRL
Short transient receptor potential channel 6 (Mus musculus), sequence (Q61143 whole entry, looked up): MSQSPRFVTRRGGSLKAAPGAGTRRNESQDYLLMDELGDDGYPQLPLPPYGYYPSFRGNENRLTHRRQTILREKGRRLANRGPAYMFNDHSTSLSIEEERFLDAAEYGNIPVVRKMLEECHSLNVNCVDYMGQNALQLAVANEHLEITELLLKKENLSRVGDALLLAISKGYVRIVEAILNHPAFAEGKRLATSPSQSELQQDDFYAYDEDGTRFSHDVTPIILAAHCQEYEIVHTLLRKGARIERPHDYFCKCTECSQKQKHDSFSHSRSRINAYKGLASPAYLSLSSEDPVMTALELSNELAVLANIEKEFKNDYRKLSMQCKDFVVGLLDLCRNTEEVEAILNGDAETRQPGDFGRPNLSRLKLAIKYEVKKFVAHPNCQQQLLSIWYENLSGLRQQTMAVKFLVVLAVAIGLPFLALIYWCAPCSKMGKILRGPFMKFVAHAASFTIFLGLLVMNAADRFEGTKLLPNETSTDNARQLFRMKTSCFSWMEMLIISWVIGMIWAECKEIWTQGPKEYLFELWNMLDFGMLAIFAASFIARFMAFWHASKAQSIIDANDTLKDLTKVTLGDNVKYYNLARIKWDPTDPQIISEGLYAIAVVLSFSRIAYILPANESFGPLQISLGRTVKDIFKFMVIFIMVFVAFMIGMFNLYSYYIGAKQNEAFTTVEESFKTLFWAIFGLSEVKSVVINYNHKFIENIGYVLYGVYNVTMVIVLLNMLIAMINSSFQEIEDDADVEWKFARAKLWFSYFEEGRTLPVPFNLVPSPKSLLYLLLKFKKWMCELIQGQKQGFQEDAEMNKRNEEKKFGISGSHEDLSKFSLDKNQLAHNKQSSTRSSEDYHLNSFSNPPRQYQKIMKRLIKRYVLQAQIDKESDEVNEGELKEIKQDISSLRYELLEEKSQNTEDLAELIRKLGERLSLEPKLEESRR

O=C(NCCCN1CCOCC1)C1CCN(S(=O)(=O)c2c(Cl)cccc2Cl)CC1
inactive: outcome [1] | outcome [2] | outcome [3] | outcome [4] | outcome [5] | outcome [6] | outcome [7] | outcome [8] | outcome [9] | outcome [10] | outcome [11] | outcome [12] | outcome [13] | outcome [14] | outcome [15] | outcome [16] | outcome [17]

COc1ccc(N(C(=O)c2snc(C(N)=O)c2N)C(C(=O)NC2CCCCC2)c2ccc(C)o2)c(OC)c1 (centres undefined)
inactive: outcome [1] | outcome [2] | outcome [3] | outcome [4] | outcome [5] | outcome [6] | outcome [7] | outcome [8] | outcome [9] | outcome [10] | outcome [11] | outcome [12] | outcome [13] | outcome [14] | outcome [15] | outcome [16] | outcome [17]

Cc1c(N2C(=O)/C(=C/c3ccccc3)SC2=S)c(=O)n(-c2ccccc2)n1C
inactive: outcome [1] | outcome [2] | outcome [3] | outcome [4] | outcome [5] | outcome [6] | outcome [7] | outcome [8] | outcome [9] | outcome [10] | outcome [11] | outcome [12] | outcome [13] | outcome [14] | outcome [15] | outcome [16] | outcome [17]

CC1CN(c2nc3c(c(=O)n(Cc4ccc(Cl)c(Cl)c4)c(=O)n3C)n2C)CC(C)O1 (centres undefined)
active: potentiation [4] 13% | potentiation [15] 26.4%
inactive: outcome [1] | outcome [2] | outcome [3] | outcome [5] | outcome [6] | outcome [7] | outcome [8] | outcome [9] | outcome [10] | outcome [11] | outcome [12] | outcome [13] | outcome [14] | outcome [16] | outcome [17]

CCCCCOc1ccc2oc(=O)c3c(c2c1)CCCN3C(=O)CN1CCCC(C(=O)OCC)C1 (centres undefined)
inactive: outcome [1] | outcome [2] | outcome [3] | outcome [4] | outcome [5] | outcome [6] | outcome [7] | outcome [8] | outcome [9] | outcome [10] | outcome [11] | outcome [12] | outcome [13] | outcome [14] | outcome [16] | outcome [17]
active: potentiation [15] 7.34%

c1ccc(Cc2nc3ccccc3n2Cc2ccccc2)cc1
inactive: outcome [1] | outcome [2] | outcome [3] | outcome [4] | outcome [5] | outcome [6] | outcome [7] | outcome [8] | outcome [9] | outcome [10] | outcome [11] | outcome [12] | outcome [13] | outcome [14] | outcome [15] | outcome [16] | outcome [17]

CCCCCCc1cc2cc(-c3nnc(-c4cc(OC)c(OC)c(OC)c4)o3)c(=O)oc2cc1O
inactive: outcome [1] | outcome [2] | outcome [3] | outcome [5] | outcome [6] | outcome [7] | outcome [8] | outcome [9] | outcome [10] | outcome [11] | outcome [12] | outcome [13] | outcome [14] | outcome [16]
active: potentiation [4] 37% | potentiation [15] 16.1% | activation [17] 4130%
